± gives the standard deviation of the averaged measurements.
Assays:
Conditions in all cases: concentration: 10 µM; 24 h
HCC1569 [1] = assay: cell number relative to DMSO (% of DMSO); higher = more cells (less growth inhibition / toxicity)
Summary of the method: (§1)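 HCC1569 and TDF cells (800 per well, 384-well plates, RPMI with 10% FBS) were treated with compounds at 10 µM for 24 h at 37 °C, in triplicate. Cells were fixed in 3.7% formaldehyde and stained with a rabbit anti-H1.0 antibody, an AlexaFluor 647 secondary and DAPI; six fields per well were imaged at ×10. H1.0 nuclear intensity or cell number is expressed as percent of the plate DMSO control, taking the median of replicates. HCC1569 values were smoothed for positional effects.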

TDF [2] = assay: as above
Summary of the method: as §1

TDF [3] = assay: H1.0 immunofluorescence intensity relative to DMSO (% of DMSO); higher = stronger H1.0 induction, active = 120 or more
Summary of the method: as §1

HCC1569 [4] = assay: H1.0 immunofluorescence intensity relative to DMSO (% of DMSO); higher = stronger H1.0 induction, active = 140 or more
Summary of the method: as §1
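Wherever H1.0 immunofluorescence intensity relative to DMSO is given: TDF is a line of transformed human dermal fibroblasts of mesenchymal origin.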
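Wherever cell number relative to DMSO is given: TDF denotes transformed human dermal fibroblasts of mesenchymal origin.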

Row | SMILES | cell number (HCC1569 [1]) | cell number (TDF [2]) | H1.0 immunofluorescence intensity (TDF [3]) | H1.0 immunofluorescence intensity (HCC1569 [4])
1 | CC1CCN(CCC2CCCN2S(=O)(=O)c2cccc(O)c2)CC1.Cl (configuration not stated) | 102 | 109 | 92.1 (inactive) | 107 (inactive)
2 | Br.CN1CCc2cc(O)c(O)cc2C1Cc1ccc(O)c(O)c1.O.O.O (configuration not stated) | 105 | 108 | 93.9 (inactive) | 89.2 (inactive)
3 | CN(C)CCCn1cc(C2=C(c3c[nH]c4ccccc34)C(=O)NC2=O)c2ccccc21 | 86.2 | 79.5 | 115 (inactive) | 139 (inactive)
4 | CN(C)CCCC1(c2ccc(F)cc2)OCc2cc(C#N)ccc21 (configuration not stated) [Citalopram] | 103 | 114 | 91.3 (inactive) | 100 (inactive)
5 | O=c1c(-c2ccc(O)cc2)coc2cc(O)cc(O)c12 | 97.6 | 100 | 96.6 (inactive) | 104 (inactive)
6 | N#CC(=Cc1ccc(O)c(O)c1)C(=O)NCCCc1ccccc1 [Tyrphostin AG 555] | 79.8 | 90.7 | 88.6 (inactive) | 107 (inactive)
7 | CC(C)NCC(O)COc1ccc(CC(N)=O)cc1 (stereo not drawn) [R(+)-Atenolol] | 98.9 | 109 | 90.9 (inactive) | 95.4 (inactive)
8 | COC(=O)C1C(O)CCC2CN3CCc4c([nH]c5ccccc45)C3CC21.Cl (configuration not stated) [Rauwolscine hydrochloride] | 99.9 | 117 | 87 (inactive) | 103 (inactive)
9 | Cc1cc(C(C)(C)C)cc(C)c1CC1=NCCN1.Cl [Xylometazoline hydrochloride] | 97.5 | 93.3 | 98.3 (inactive) | 110 (inactive)
10 | O=C(NCCN1CCC(n2c(=O)[nH]c3cc(Cl)ccc32)CC1)c1ccc(F)cc1 | 91.9 | 98 | 96.6 (inactive) | 99.5 (inactive)
11 | CN1CCCN=C1C=Cc1cccs1.O=C(O)c1cc2ccccc2c(Cc2c(O)c(C(=O)O)cc3ccccc23)c1O [Pyrantel Pamoate] | 94.4 | 109 | 88.8 (inactive) | 115 (inactive)
12 | CCCNCC(O)COc1ccccc1C(=O)CCc1ccccc1.Cl [(S)-(-)-propafenone hydrochloride] | 98.4 | 104 | 90.3 (inactive) | 111 (inactive)
13 | CNCCCN1c2ccccc2CCc2ccccc21.Cl [Desipramine hydrochloride] | 102 | 97.5 | 98.7 (inactive) | 92.6 (inactive)
14 | CC(=O)NC(Cc1c[nH]c2ccccc12)C(=O)OCc1cc(C(F)(F)F)cc(C(F)(F)F)c1 (configuration not stated) | 102 | 103 | 93.2 (inactive) | 90.8 (inactive)
15 | CC1CCC(C(C)(C)O)CC2=C1CCC2C (single isomer, unassigned; (-)) [(-)-Guaiol] | 99.2 | 102 | 102 (inactive) | 106 (inactive)
16 | NC(=O)Nc1sc(-c2ccc(F)cc2)cc1C(N)=O | 75.6 | 60.6 | 96.3 (inactive) | 177 (active)
17 | CNCCC(Oc1ccccc1OC)c1ccccc1.Cl (configuration not stated) [Nisoxetine hydrochloride] | 98.6 | 111 | 99.4 (inactive) | 101 (inactive)
18 | CC1=C(C)C(=O)C(CCCCC#CCCCC#CCO)=C(C)C1=O | 99.09 ± 0.2 | 85 ± 1.8 | 104 (inactive) | 103 (inactive)
19 | OCC1OC(n2cnc3c(Nc4ccccc4)ncnc32)C(O)C1O (configuration not stated) [N6-Phenyladenosine] | 101 | 118 | 86.1 (inactive) | 104 (inactive)
20 | Cc1ccc(C(=O)c2cc(O)c(O)c([N+](=O)[O-])c2)cc1 [Tolcapone] | 101 | 92.1 | 93.3 (inactive) | 112 (inactive)
21 | Cn1c(=O)c2[nH]c(-c3ccc(S(=O)(=O)O)cc3)nc2n(C)c1=O [8-(p-Sulfophenyl)theophylline] | 101 | 109 | 93.8 (inactive) | 89 (inactive)
22 | Oc1cc(O)cc(/C=C/c2ccc(Br)cc2)c1 [5-[(E)-2-(4-bromophenyl)ethenyl]-1,3-benzenediol] | 93.1 | 98.8 | 95.4 (inactive) | 127 (inactive)
23 | COc1cc(C(=O)OC2CC3CCC2(C)C3(C)C)ccc1O (configuration not stated) [Tschimganine] | 101 | 103 | 99.6 (inactive) | 88.3 (inactive)
24 | O=C(O)c1ccc(O)c2ncccc12 [8-hydroxy-5-quinolinecarboxylic acid] | 102 | 99.2 | 94.9 (inactive) | 98 (inactive)
25 | OCC1OC(n2cnc3c(NC4CCCC4)nc(Cl)nc32)C(O)C1O (configuration not stated) [2-Chloro-N6-cyclopentyladenosine] | 109 | 104 | 89.3 (inactive) | 80.9 (inactive)
26 | Cn1sc(=O)n(Cc2ccccc2)c1=O [GSK-3b Inhibitor I] | 98.9 | 102 | 98.3 (inactive) | 134 (inactive)
27 | Cn1ccnc1 [1-Methylimidazole] | 103 | 105 | 97.4 (inactive) | 98.9 (inactive)

Row | SMILES | cell number (HCC1569 [1]) | cell number (TDF [2]) | H1.0 immunofluorescence intensity (TDF [3]) | H1.0 immunofluorescence intensity (HCC1569 [4])
28 | COc1ccc(Cl)cc1C(=O)NCCc1ccc(S(=O)(=O)NC(=O)NC2CCCCC2)cc1 [Glibenclamide] | 101 | 105 | 93.9 (inactive) | 90.3 (inactive)
29 | CCCCCCCCCCCCCC=CC(O)C(N)CO (configuration not stated) [Sphingosine] | 103 ± 4.4 | 101 ± 6.5 | 96.9 (inactive) | 98.4 (inactive)
30 | CCCCCC=CCC=CCC=CC=CC(O)CCCC(=O)O (racemic) | 101 | 93 | 109 (inactive) | 102 (inactive)
31 | COc1ccc(S(=O)(=O)N2CCC[C@H]2C(=O)Nc2cc(C)cc(C)c2)cc1 | 101 | 113 | 95.5 (inactive) | 102 (inactive)
32 | CC(Oc1c(Cl)cccc1Cl)C1=NCCN1.Cl (configuration not stated) [Lofexidine.HCl] | 98.9 | 107 | 100 (inactive) | 96.1 (inactive)
33 | CCC1(c2ccccc2)C(=O)NCNC1=O [Primidone] | 102 | 97.2 | 98 (inactive) | 102 (inactive)
34 | COc1ccc(C(=O)Nc2sc3c(c2C(N)=O)CCCC3)cc1OC [Flt-3 Inhibitor] | 96.7 | 105 | 94.7 (inactive) | 119 (inactive)
35 | CC(C)Cc1ccc(C(C)C(=O)O)cc1 (stereo not drawn) [S(+)-Ibuprofen] | 103 | 108 | 96 (inactive) | 90.5 (inactive)
36 | O=C(O)CCCC=CCC1C(O)CC(F)C1C=CC(O)C1Cc2ccccc2C1 (configuration not stated) | 103 | 103 | 91.9 (inactive) | 97.3 (inactive)
37 | CCN1C(=CC(C)=O)Sc2ccc(OC)cc21 [Cdc2-Like Kinase Inhibitor, TG003] | 97.3 | 112 | 89.5 (inactive) | 119 (inactive)
38 | N#Cc1ccc(C(c2ccc(C#N)cc2)n2cncn2)cc1 [Letrozole] | 100 | 103 | 96.8 (inactive) | 102 (inactive)
39 | NCC1OC(OC2C(N)CC(N)C(OC3OC(CO)C(O)C(N)C3O)C2O)C(O)C(O)C1O.O=S(=O)(O)O (configuration not stated) [Kanamycin sulfate] | 99.5 | 106 | 99.3 (inactive) | 90.1 (inactive)
40 | COC(=O)c1ccc(O)c2[nH]c3c(C=O)c(O)cc(=O)c-3nc12 [Lomofungin] | 105 | 117 | 94.3 (inactive) | 101 (inactive)
41 | CCC(C)C(CC)C(N)=O (configuration not stated) [2-ethyl-3-methylpentanamide] | 103 | 107 | 92.3 (inactive) | 96.6 (inactive)
42 | Cc1ccc(S(=O)(=O)NC(=O)NN2CCCCCC2)cc1 [Tolazamide] | 101.3 ± 0.45 | 111.1 ± 0.38 | 93.2 (inactive) | 102 (inactive)
43 | COc1ccc(S(=O)(=O)Nc2nc(-c3cccc([N+](=O)[O-])c3)c(CN3CCCCC3)s2)cc1OC | 101 | 98.9 | 89.5 (inactive) | 110 (inactive)
44 | CC[N+](CC)(CC)CCOc1ccc(C=Cc2ccccc2)cc1.[I-] | 99.7 | 72.2 | 104 (inactive) | 111 (inactive)
45 | CC1Cc2ccccc2N1NC(=O)c1ccc(Cl)c(S(N)(=O)=O)c1 (configuration not stated) [Indapamide] | 106 | 101 | 88.5 (inactive) | 112 (inactive)
46 | CC(ONC(=O)c1cc(C(F)(F)F)cc(C(F)(F)F)c1)C(=O)Nc1ccc(Cl)cc1 (configuration not stated) | 85.2 | 93.3 | 103 (inactive) | 144 (active)
47 | CCOC(=O)Nc1ccc(NCc2ccc(F)cc2)nc1N.O=C(O)C=CC(=O)O [Flupirtine maleate] | 97.3 | 99.2 | 89.1 (inactive) | 105 (inactive)
48 | CCCCCC=CCC=CCC=CCC=CCCCC(=O)C(F)(F)F | 104 | 96.7 | 95.3 (inactive) | 95.1 (inactive)
49 | CC(=O)OCC(=O)[C@@]1(O)CC[C@H]2[C@@H]3CCC4=CC(=O)C=C[C@]4(C)[C@H]3[C@@H](O)C[C@@]21C | 99.3 | 103 | 93.1 (inactive) | 101 (inactive)
50 | O=c1c(O)c(-c2ccc(O)cc2O)oc2cc(O)cc(O)c12 [Morine] | 101 | 109 | 95 (inactive) | 82.4 (inactive)
51 | CC(C(=O)O)c1ccc(-c2ccccc2)c(F)c1 (configuration not stated) [Flurbiprofen] | 98.6 | 101 | 97.4 (inactive) | 101 (inactive)
52 | CCCCCC(O)CCCC(=O)[O-].[Na+] (configuration not stated) [5-hydroxydecanoic acid sodium] | 99.5 | 96 | 99.5 (inactive) | 114 (inactive)
53 | CN(C)c1nc(N)c(C(=O)N=C(N)N)nc1Cl.Cl [5-(N,N-Dimethyl)amiloride hydrochloride] | 99.9 | 89.7 | 96.1 (inactive) | 103 (inactive)

Source: the supplement of paper PMC7156485
